{"source": "PubChem BioAssay (Tox21)", "note": "Inconclusive results are not listed. Where a call stands in place of a potency, no number is given. Unmarked numbers belong to inactive results. Calls of active or inactive are those of the source. The call rests on the fitted dose curve; in most records, active means well fitted inhibition curve with a large enough effect in the repeat runs; inconclusive means weak or mixed curves; inactive means flat fitted curve, though single readings scatter.", "data": [{"experiment": "qHTS assay to identify small molecule HDAC inhibitors (AID 1259364); further: top concentration of the series differs between compounds; nearly all actives have a fitted effect of over 45% in size", "conditions": "HCT-116 HDAC-Glo I/II luminescence, 2 h; series mostly up to 92.4 µM", "description": "U.S. Tox21 Program National Center for Advancing Translational Sciences [NCATS] NIH Chemical Genomics Center [NCGC] U.S. Environmental Protection Agency [EPA] National Institutes of Environmental Health Sciences [NIEHS] National Toxicology Program [NTP] U.S. Food and Drug Administration [FDA] Tox21 Assay Overview: Histone deacetylases (HDACs) are a group of epigenetic enzymes that regulate gene expression by histone deacetylation. HDACs are capable of introducing epigenetic modifications and such aberrations contribute to the onset and progression of several human diseases, thus making HDACs a popular therapeutic target. For identifying endogenous class I/II HDAC inhibitors a homogenous, luminogenic HDAC I/II cell based assay was used to measure the relative activity of class I and II HDACs from cells. Wild type HCT-116 cells were used to screen Tox21 libraries for identifying class I/II HDAC inhibitors.\nTox21 Assay Protocol Summary: HCT-116 cells were dispensed at 1,500 per well in 5uL of culture medium into white solid bottom 1536-well plates (Greiner Bio-One, Monroe, NC) using a Multidrop Combi (Thermo Scientific, Waltham, MA) dispenser. The assay plates were incubated at 37 C and 5% CO2 for an overnight, and then 23nL of compounds dissolved in DMSO and positive control were transferred using a Pintool station (Wako, San Diego, CA). The assay plates were incubated at 37C and 5% CO2 for 2hr. After compound treatment, 4uL of HDAC-Glo reagent (Promega Corporation, Madison, WI) was added to each well of the assay plates using Flying Reagent Dispenser (FRD, Aurora Discovery, San Diego, CA) and incubated the assay plates at room temperature for 30min. The luminescence signal was quantified using a ViewLux plate reader (Perkin Elmer, Shelton, CT).", "values": [{"smiles": "COC(=O)C1=C(C)NC(C)=C(C(=O)OC)C1c1ccccc1[N+](=O)[O-]", "Potency": "inactive"}, {"smiles": "COc1ccccc1OCC(O)CN1CCN(CC(=O)Nc2c(C)cccc2C)CC1", "note": "(stereo not given)", "Potency": "inactive"}, {"smiles": "C=COCC1CCC(CO)CC1", "note": "(stereo not given)", "Potency": "inactive"}, {"smiles": "CCOC(=O)c1cccc(N)c1", "Potency": "inactive"}, {"smiles": "O=C1OC(=O)C2CCCCC12", "note": "(stereo not given)", "Potency": "inactive"}, {"smiles": "NC(=O)c1ccc([N+](=O)[O-])cc1", "Potency": "inactive"}, {"smiles": "NCCc1cnc[nH]1", "Potency": "inactive"}, {"smiles": "O=C(O)CN(CCOCCOCCN(CC(=O)O)CC(=O)O)CC(=O)O", "activity change, negative = inhibition": "-0.631% [at 0.349 µM]"}, {"smiles": "c1ccc([C@H]2CN3CCSC3=N2)cc1", "Potency": "inactive"}, {"smiles": "Cc1ccc(C#N)cc1", "Potency": "inactive"}, {"smiles": "NC(=O)c1ccc(N)cc1", "Potency": "inactive"}, {"smiles": "C1CN(CCOCCN2CCOCC2)CCO1", "Potency": "inactive"}, {"smiles": "O=C(c1ccccc1)C1CCCCC1", "Potency": "inactive"}, {"smiles": "CC(C)NC(=O)NC(C)C", "Potency": "inactive"}, {"smiles": "Cc1cccc(C)c1NC(=O)C(C)N", "note": "(stereo not given)", "Potency": "inactive"}, {"smiles": "C/C=C(\\C)C#N", "Potency": "inactive"}, {"smiles": "O=S(O)CO", "Potency": "inactive"}, {"smiles": "CC(C)=CCCC(C)CC(=O)O", "note": "(stereo not given)", "Potency": "inactive"}, {"smiles": "CC(=O)c1ccccc1O", "Potency": "inactive"}, {"smiles": "CC(C(=O)O)c1ccc(CC2CCCC2=O)cc1", "note": "(stereo not given)", "Potency": "inactive"}, {"smiles": "Cc1nc2c([nH]1)c(=O)n(C)c(=O)n2Cc1ccco1", "Potency": "inactive"}, {"smiles": "CC(C)c1cc2c(cc1S(=O)(=O)O)[C@@]1(C)CCC[C@@](C)(C(=O)O)[C@@H]1CC2", "Potency": "inactive"}, {"smiles": "C[C@](N)(Cc1ccc(O)cc1)C(=O)O", "activity change, negative = inhibition": "-0.294% [at 8.39 µM]"}, {"smiles": "COCCCOCCCOC", "Potency": "inactive"}, {"smiles": "COC(=O)[C@@H](N)Cc1ccc(O)c(O)c1", "Potency": "inactive"}, {"smiles": "COC(=O)CC(C)=O", "Potency": "inactive"}, {"smiles": "CCCCOCCOCCOCCCC", "Potency": "inactive"}, {"smiles": "COC(=O)c1cc(C(=O)OC)cc(S(=O)(=O)O)c1", "Potency": "inactive"}, {"smiles": "CO[C@]12C[C@@H](COC(=O)c3cncc(Br)c3)CN(C)[C@@H]1Cc1cn(C)c3cccc2c13", "Potency": "inactive"}, {"smiles": "Nc1ccc(S(=O)(=O)Nc2ccnn2-c2ccccc2)cc1", "activity change, negative = inhibition": "-2.22% [at 19 µM]"}, {"smiles": "CC(C)(O)C(=O)c1ccccc1", "Potency": "inactive"}, {"smiles": "OCCCC1CCCCC1", "Potency": "inactive"}, {"smiles": "CC(=O)OCC(=O)[C@@]1(O)CC[C@H]2[C@@H]3CCC4=CC(=O)CC[C@]4(C)[C@H]3C(=O)C[C@@]21C", "Potency": "inactive"}, {"smiles": "CO[Si](CCCOCC1CO1)(OC)OC", "note": "(stereo not given)", "Potency": "inactive"}, {"smiles": "CCCc1cc(C(N)=S)ccn1", "Potency": "inactive"}, {"smiles": "Cc1cc2c(cc1S(N)(=O)=O)S(=O)(=O)CCC2", "Potency": "inactive"}, {"smiles": "CCCCC(CC)COC(=O)c1ccccc1O", "note": "(stereo not given)", "Potency": "inactive"}, {"smiles": "N=C(N)c1ccc(OCCCOc2ccc(C(=N)N)cc2)cc1", "Potency": "inactive"}, {"smiles": "O=Cc1cccc([N+](=O)[O-])c1", "Potency": "inactive"}, {"smiles": "Cc1cnc(NS(=O)(=O)c2ccc(N)cc2)nc1", "Potency": "inactive"}]}]}
